This note sets out measurements from PubChem BioAssay (Tox21).

Inconclusive results are not listed. Activity calls are given as the source filed them. Unless noted, the call rests on the fitted dose curve; in most records, active means well fitted curve in the direction sought with a large enough effect in the repeat runs; inconclusive means weak or mixed curves; inactive means no such curve, though single readings can be large; an effect the other way counts as inactive or inconclusive.

A short description of assay [1]: qHTS assay to identify small molecule antagonists of the vitamin D receptor (VDR) signaling pathway - cell viability counter screen (AID 743225). Further: nearly all actives have a fitted effect of over 50% in size. The gist of the method:
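Cytotoxicity toward the VDR-bla HEK 293T line was scored by ATP-based CellTiter-Glo luminescence, read in the wells already used for the beta-lactamase readout after 16 h compound treatment under 3 nM 1-alpha,25-dihydroxyvitamin D3 stimulation.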
(In general: qHTS replaces the single test concentration by a dilution series.)

Assay [2] in a line: qHTS assay to identify small molecule agonists of the NFkB signaling pathway (AID 1159509; active means well fitted curve in the direction sought with a large enough effect in the signal ratio in the repeat runs, not every such curve was filed as active; the % refers to the signal ratio; further: series mostly up to about 61 µM). The procedure, abridged:
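NFkB-bla ME-180 cells with a beta-lactamase reporter under an NF-kB response element were plated overnight, treated with compounds in DMSO for 5 hr at 37 C, then loaded with FRET substrate for 1.5 hr at room temperature.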

The nature of assay [3]: qHTS assay to identify small molecule agonists of the NFkB signaling pathway - cell viability counter screen (AID 1159515; calls by dose curve; further: series mostly up to about 61 µM; nearly all actives have a fitted effect of over 55% in size). The gist of the method: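 5 hr compound treatment of NFkB-bla ME-180 cells (2,000/well, seeded overnight beforehand), followed by reporter substrate for 1.5 hr. CellTiter-Glo added afterward; luminescence after 30 min RT.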
Assay [4] in a line: qHTS assay to identify small molecule agonists of the endoplasmic reticulum stress response signaling pathway - cell viability counter screen (AID 1159517; calls by dose curve;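 further: HeLa cells carrying an ER stress response element beta-lactamase reporter; series mostly up to about 61 µM; nearly all actives have a fitted effect of over 50% in size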). The procedure, abridged: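 Luminescence readout: CellTiter-Glo, 30 min RT, same wells as the ESRE-bla reporter read. HeLa ESRE-bla, 1,500 cells/well, o/n 37 C; cpd 5 hr 37 C/5% CO2.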
Assay [5] is described as follows: qHTS assay to identify small molecule antagonists of the retinoid-related orphan receptor gamma (ROR-gamma) signaling pathway - cell viability counter screen (AID 1159520). Further: nearly all actives have a fitted effect of over 50% in size. The procedure, abridged: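 Tet-on ROR gamma CHO cells (1,000/well) were plated 4 hr, given compounds in DMSO for 2 hr at 37 C, then induced with 1 uM final doxycycline for 16 hr. Viability was read as ATP by CellTiter-Glo luminescence after 30 min.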

Assay [6] has as its target Nuclear receptor ROR-gamma (Homo sapiens) (UniProt P51449). The experiment in a line: qHTS assay to identify small molecule antagonists of the retinoid-related orphan receptor gamma (ROR-gamma) signaling pathway (AID 1159521;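 further: CHO cells with doxycycline inducible ROR-gamma driving an RORE luciferase reporter; top concentration of the series differs between compounds; nearly all actives have a fitted effect of over 50% in size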). The procedure, abridged: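 Readout: ONE-Glo luciferase luminescence, 30 min at room temperature. System: Tet-on RORγ CHO, RORE-LUC. Sequence: compound 2 h, doxycycline 1 uM final, 16 h at 37 C.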

Assay [7] in a line: qHTS assay to identify small molecule agonists of the AP-1 signaling pathway - cell viability counter screen (AID 1159525; calls by dose curve; further: nearly all actives have a fitted effect of over 55% in size). The procedure, abridged:
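ME-180 AP-1-bla, 2500 cells/well, Opti-MEM + 0.5% dialyzed FBS; overnight 37 °C; cpd 15-pt titration, 5 h 37 °C; CellTiter-Glo 30 min RT; luminescence read; normalised to TOAB and DMSO controls.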

A short description of assay [8]: qHTS assay to identify small molecule agonists of the AP-1 signaling pathway (AID 1159526; calls by dose curve).
The nature of assay [9]: qHTS assay to identify small molecule agonists of the RXR signaling pathway - cell viability counter screen (AID 1159529). The gist of the method: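 Tox21 10K compounds were tested for cytotoxicity against GeneBLAzer RXR-alpha HEK 293T cells grown in 2% charcoal-stripped FBS. Exposure lasted 16 hr at 37 C, 5% CO2; viability read by CellTiter-Glo luminescence.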
A short description of assay [10]: qHTS assay to identify small molecule antagonists of the retinoid acid receptor (RAR) signaling pathway - cell viability counter screen (AID 1159551). Further: nearly all actives have a fitted effect of over 35% in size. The procedure, abridged:
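Seed C3RL4 cells; next day add compound, then retinol to 1 uM final; incubate 6 h at 37 C; add CellTiter-Glo; read luminescence after 30 min at RT.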

Assay [11] can be described thus: qHTS assay to identify small molecule antagonists of the retinoic acid receptor (RAR) signaling pathway (AID 1159552; further: nearly all actives have a fitted effect of over 50% in size). The gist of the method:
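Overnight-plated C3RL4 reporter cells get compound, then retinol to 1 uM final; plates sit 6 hr at 37 C, 5% CO2. A luciferase reagent is added and light output recorded after 30 min at room temperature.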

The nature of assay [12]: qHTS assay to identify small molecule agonists of the retinoic acid receptor (RAR) signaling pathway (AID 1159553). Further: potency means the concentration at half of the fitted maximal effect. The procedure, abridged: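 Activation of retinol signaling was monitored via a RARE luciferase reporter in C3RL4 cells. After 6 hr compound treatment at 37 C, detection reagent was added for 30 min at room temperature before luminescence reading.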
Assay [13] in a line: qHTS assay to identify small molecule agonists of the endoplasmic reticulum stress response signaling pathway (AID 1159516; active means well fitted activation curve with a large enough effect in the signal ratio in the repeat runs, not every such curve was filed as active; the % refers to the signal ratio). The gist of the method:
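Reporter HeLa cells (ESRE-beta-lactamase) underwent 5 hr compound incubation at 37 C and 5% CO2 in quantitative HTS format. Detection followed 2 hr of FRET substrate loading at room temperature.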

On to `CCOc1ccc2c(c1)C(C)CC(C)(C)N2` (centres undefined), for which the result in [1], in assay [2], in assay [3], in [4], in [7] and in assay [10] was inactive. Also, in assay [11], the compound was classed as inactive. The Potency entry in [5], in assay [6], in [8] and in [9] was “inactive” each time. In assay [12], the Potency was 54.5 µM (active).
With `CCC1=C(C)CN(C(=O)NCCc2ccc(S(=O)(=O)NC(=O)NC3CCC(C)CC3)cc2)C1=O` (centres undefined), the compound was classed as inactive in assay [1], in [2], in [3], in assay [4], in [7] and in [11]. The Potency entry in assay [5], in [6], in assay [8], in assay [9] and in [12] was “inactive” throughout.
As for `CC(=O)Nc1ccn(C2COC(COC(=O)c3ccccc3)O2)c(=O)n1` (centres undefined), the compound was called inactive in [1], in assay [2], in assay [3], in [4], in [10] and in [11]. Besides, the Potency result in assay [5], in assay [6], in assay [8], in [9] and in assay [12] was “inactive” in each case.
With `CC(C)CCCCCOC(=O)CS`, the result in assay [1], in assay [2], in assay [3], in [4], in assay [7] and in assay [10] was inactive. For the same compound, the result in assay [11] was inactive. Besides, the Potency result in [5], in assay [6], in assay [8] and in assay [9] was “inactive” in each case.
Consider `O=C(Cl)c1cc(Cl)cc(Cl)c1`, for which the result in [1], in assay [2], in assay [3], in assay [4], in [7] and in [10] was inactive. In addition, the Potency entry in assay [5], in [8] and in [9] was “inactive” in each case.
Turning to `CCC[Si](OC)(OC)OC`, the call in assay [2], in assay [3], in assay [4], in assay [10] and in [11] was inactive. Further, the Potency entry in assay [5], in [8], in assay [9] and in assay [12] was “inactive” throughout.
Turning to `CC(C)=CCC/C(C)=C/C=N/O`, the compound was classed as inactive in [2], in [13], in [4], in assay [7], in assay [10] and in assay [11]. Further, the Potency result in assay [5], in assay [8], in assay [9] and in assay [12] was “inactive” each time.
As to `CCC(=O)O[C@]1(C(=O)COC)[C@@H](C)C[C@H]2[C@@H]3CCC4=CC(=O)C=C[C@]4(C)C3(F)[C@@H](O)C[C@@]21C` (some centres undefined), the outcome in assay [1], in assay [2], in assay [13], in assay [4] and in [10] was inactive. Also, the Potency result in [5], in assay [6], in [8], in [9] and in assay [12] was “inactive” in each case.
Turning to `CCC(C)C1N=C(C)C(C)S1` (centres undefined), the compound was called inactive in [1], in assay [2], in [13], in [4] and in assay [7]. Also, the Potency result in assay [5], in assay [6], in assay [8], in assay [9] and in assay [12] was “inactive” in each case.
In the case of `CO[C@@H]1[C@@H](O[C@@H]2O[C@H](C)[C@@H](O[C@H]3C[C@@](C)(O)[C@@H](O)[C@H](C)O3)[C@H](N(C)C)[C@H]2O)[C@@H](CC=O)C[C@@H](C)[C@@H](O[C@@H]2CC[C@H](N(C)C)[C@@H](C)O2)/C=C/C=C/C[C@@H](C)OC(=O)C[C@H]1OC(C)=O`, the result in [1], in assay [2], in assay [13], in [4], in [7] and in [10] was inactive. In addition, the outcome in assay [11] was inactive. Also, the Potency entry in [5], in assay [6], in assay [8] and in [12] was “inactive” throughout.
Consider `Clc1ccccc1-c1nc(-c2ccncc2)no1`, for which the result in assay [1], in assay [2], in assay [13], in assay [4], in assay [7] and in assay [10] was inactive. The call in assay [11] was inactive. Further, the Potency result in assay [5], in assay [6], in assay [8] and in assay [9] was “inactive” in each case. In addition, the Potency in assay [12] was 2.11 µM (active).
As to `CC/C=C/CCO`, the compound was classed as inactive in assay [3], in assay [13], in [4], in assay [7] and in assay [10]. The Potency entry in [5], in [8] and in [9] was “inactive” throughout.
